ARNT-TACC3 inh = disruptors of human ARNT/TACC3 interaction. inhibition, % at 9.99 µM. Q9Y6A5. AID 623870. AlphaScreen His-ARNT PAS-B/GST-TACC3 binding, luminescence; TACC3 fragment carries E629A point mutation. hit rate 0.66% among 390,000;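 active = mean inhibition of replicates at least 50% and at least half of replicates each reaching 50%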;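 note: 0% = complete ARNT plus TACC3 wells and 100% = ARNT alone without TACC3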
DAGLB inhibitor = blocks human DAGLB lipase activity. Q8NCG7. HEK293T DAGLB membrane lysate, EnzChek fluorogenic substrate. inhibition, % at 5.17 µM. hit rate 0.059% among 340,000; in the data active = inhibition above about 34%;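 note: 0% = enzyme with vehicle and 100% = wells lacking enzyme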
Neddyl block = cullin neddylation inhibition; TR-FRET cullin neddylation, biochemical; inhibition, % at 25 µM; hit rate 0.58% among 360,000; AID 651699; in the data active = inhibition above about 36%
NadD inh = inhibitors of Staphylococcus aureus NadD. hit rate 0.78% among 360,000. inhibition, % at 20 µM. AID 602399. purified NadD enzyme, colorimetric absorbance read-out; in the data active = inhibition above about 26%
sPLA2-III inh = Inhibits HGIII-sPLA2 liposome hydrolysis, primary screen; Q9NZ20; QFRET BODIPY PC-A2 liposome hydrolysis, fluorescence; inhibition, % at 12.2 µM; hit rate 0.56% among 370,000; AID 743126;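 active = inhibition above mean plus 3 SD of compounds lying within the high and low control bounds, cut at about 19% in these data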;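 note: 0% = median of test compound wells and 100% = no enzyme DMSO wells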
Target sequence (Q9NZ20 whole entry, looked up): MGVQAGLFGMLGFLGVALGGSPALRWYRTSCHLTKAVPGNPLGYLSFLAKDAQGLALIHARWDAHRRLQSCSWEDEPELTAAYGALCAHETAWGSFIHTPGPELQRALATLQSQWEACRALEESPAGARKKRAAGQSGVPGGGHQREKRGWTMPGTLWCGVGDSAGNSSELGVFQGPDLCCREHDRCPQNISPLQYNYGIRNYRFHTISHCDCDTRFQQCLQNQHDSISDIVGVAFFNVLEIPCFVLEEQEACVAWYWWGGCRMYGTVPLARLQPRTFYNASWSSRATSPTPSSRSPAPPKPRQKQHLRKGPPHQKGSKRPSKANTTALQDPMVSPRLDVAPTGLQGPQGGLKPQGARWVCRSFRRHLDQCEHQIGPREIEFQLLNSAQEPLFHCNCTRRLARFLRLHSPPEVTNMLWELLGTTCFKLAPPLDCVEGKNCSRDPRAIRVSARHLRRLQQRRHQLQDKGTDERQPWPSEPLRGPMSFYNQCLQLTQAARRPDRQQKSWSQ
Neddyl inh conf = confirmation of human cullin neddylation inhibitors. shares compounds with Neddyl block. AID 652217. hit rate 13% among 1,800. calls only at 25 µM. TR-FRET cullin neddylation biochemical assay; in the data active = inhibition above about 40%;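 note: neddylation substrate is the cullin 1 ring ligase complex with SKP2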
Active calls of the source: *; i = inactive; . = not tested or not shown; + = active, no number. Sampled rows, rich in hits. Any-hit rate of the full collection: about 2%.

SMILES	ARNT-TACC3 inh	DAGLB inhibitor	Neddyl block	NadD inh	sPLA2-III inh	Neddyl inh conf
COC(=O)c1cc(=O)nc2sc(-c3ccc(F)cc3)nn12	.	-0.6	18.8	0.9	.	.
C[C@@H]1CN([C@@H](C)CO)C(=O)c2cc(NS(=O)(=O)c3ccc(Cl)cc3)ccc2O[C@@H](C)CCCCO[C@H]1CN(C)S(=O)(=O)c1cccs1	4.0	.	.	.	.	.
Cc1cc(/C=C(\C#N)C(=O)OCC(=O)NC(=O)NC(C)(C)C)c(C)n1CCC(C)C	2.1	-1.3	39.6*	9.0	6.1	i
Cc1[nH]nc2c1C(c1ccc(O)cc1)C1=C(CC(C)(C)CC1=O)N2 (configuration not stated)	.	-3.0	45.5*	-2.3	4.4	i
COc1ccc(/C=C/C(=O)NCc2ccc3c(c2)OCO3)cc1OC	0.4	-5.2	42.5*	-8.3	14.0	i
C[C@@H]1CCCCO[C@@H](CN(C)C)[C@H](C)CN([C@H](C)CO)C(=O)c2cc(N(C)C)ccc2O1	-4.1	.	.	.	.	.
O=S(=O)(Nc1nc2ccccc2nc1NCC1CCCO1)c1ccccc1 (configuration not stated)	-10.6	2.5	38.8*	-4.9	-7.9	i
COC(=O)c1ccccc1NC(=O)N1CCN(c2ccccc2F)CC1	.	-16.8	13.0	1.2	-4.8	.
COc1cc2ccnc(C=NO)c2cc1OC	.	-0.5	41.3*	-2.8	14.3	i
COC(=O)c1cc2ccccc2c(-c2c(OC)c(C(=O)OC)cc3ccccc23)c1OC	10.3	-5.2	41.0*	-7.0	-1.0	i
CCCC(=O)Nc1ccc2c(c1)OC[C@@H](C)N(CCC)C[C@H](C)[C@H](OC)CN(C)C2=O	-0.6	.	.	.	.	.
CCOC(=O)c1sc2nccc(N(C)C)c2c1N=CNOCc1ccccc1	18.4	-14.3	40.8*	-5.3	-17.8	i
CN1CCN(CCC(=O)N/N=C/c2ccccc2F)CC1	1.4	-1.6	-0.9	-4.0	-5.1	.
CC(=O)Nc1cc(-c2ccsc2)cn2c(-c3ccc(F)cc3)cnc12	.	.	42.4*	1.5	2.8	i
CC(C(=O)NC1CCCC1)N1C(=O)c2cccc3cccc1c23 (configuration not stated)	-3.1	-2.3	38.0*	-2.3	-2.5	i
CC(Oc1cc2oc(=O)c3c(c2cc1Cl)CCC3)C(=O)NCc1cccnc1 (configuration not stated)	0.6	-0.3	42.6*	-0.1	3.4	i
C/C=C/c1ccc([C@@H]2[C@H](CO)N(Cc3ccccn3)[C@H]2CNC(=O)CC)cc1	30.0*	.	.	.	.	.
CCOC(=O)c1c(CN(CC)CC)oc2cc(Br)c(O)cc12	-8.1	1.9	-5.9	-1.7	-14.8	.
Cc1ccc(S(=O)(=O)N(C)C[C@H]2OCCCC[C@H](C)Oc3ccc(NC(=O)CCC(F)(F)F)cc3C(=O)N([C@@H](C)CO)C[C@H]2C)cc1	-5.8	.	.	.	.	.
NC1=NC(=O)/C(=C/c2c(OS(=O)(=O)c3ccc(Cl)cc3)ccc3ccccc23)S1	-2.4	-3.2	41.0*	9.0	-3.4	i
COc1cc(NC(=O)c2cc(-c3ccco3)on2)c(OC)cc1Cl	-3.4	-1.8	40.9*	0.9	1.6	i
O=C(CCN1CCN(c2ccccc2)CC1)N/N=C/c1ccccc1O	32.0	0.6	42.2*	-8.7	-4.6	.
COC(=O)c1ccccc1NC(=O)N1CCCC1	-8.6	-5.7	46.3*	3.9	-1.8	i
NS(=O)(=O)c1ccc(N/N=C/c2ccc3c(c2)OCO3)c([N+](=O)[O-])c1	-3.8	13.6	-9.1	3.7	4.6	.
C[C@@H](NC(=O)[C@@H]1[C@@H](CO)[C@@H]2Cn3c(ccc(-c4ccccc4F)c3=O)[C@H]1N2C)c1ccccc1	21.7	.	.	.	.	.
SMILES	ARNT-TACC3 inh	DAGLB inhibitor	Neddyl block	NadD inh	sPLA2-III inh	Neddyl inh conf
CCCC(=O)Nc1ccc2c(c1)C(=O)N(C)C[C@H](OC)[C@@H](C)CN(CC1CCCC1)[C@@H](C)CO2	0.7	.	.	.	.	.
Cc1ccc(-n2nc3ccc(NC(=O)C(C)C)cc3n2)cc1	-5.5	-0.9	43.2*	0.2	2.7	i
CCOC(=O)c1snc2c(=O)[nH]cnc12	.	2.3	49.0*	-0.3	0.8	i
COc1ccc(Cl)c2sc(NC(=O)C3=COCCO3)nc12	-6.6	1.2	42.0*	-1.7	-12.9	i
O=C(c1ccc(C(F)(F)F)cc1)N1CCN(c2ccc(N3CCOCC3)nn2)CC1	0.3	-2.2	59.1*	1.3	-4.6	.
CN(C)CC#Cc1ccc([C@H]2[C@H]3CN(C(=O)C4CC4)CCCCN3[C@H]2CO)cc1	-5.4	.	.	.	.	.
O=C(N/N=C/c1ccc(N2CCOCC2)cc1)C1CC1	.	2.4	42.2*	-5.5	5.3	i
COc1ccc(-c2ccc(C(=O)NC3CCCCC3)c3occc23)c(C)c1	.	.	40.4*	6.1	-0.8	i
Cc1noc(C)c1S(=O)(=O)Nc1ccc2c(c1)C(=O)N([C@@H](C)CO)C[C@@H](C)[C@@H](CN(C)C)OCCCC[C@@H](C)O2	-1.4	.	.	.	.	.
COc1ccc(CN(C)C[C@@H]2Oc3ccc(NC(=O)CCC(F)(F)F)cc3CC(=O)N([C@H](C)CO)C[C@H]2C)cc1	-8.3	.	.	.	.	.
Cc1c(Oc2ccc(C(F)(F)F)cc2[N+](=O)[O-])ccc2c3c(c(=O)oc12)CCC3	1.4	0.5	40.1*	2.6	-3.1	i
O=C(O)COc1ccccc1/C=C1\SC(=S)N(NC(=O)c2ccccc2O)C1=O	51.0*	8.2	-23.5	0.4	-11.9	.
COC(=O)c1ccc(/C=C2\CCn3c2nc2cc(C(=O)O)ccc2c3=O)cc1	.	0.1	55.3*	0.6	.	+
O=C(Cc1ccccc1)N[C@@H]1CC[C@@H](CC(=O)N2CCOCC2)O[C@@H]1CO	0.0	.	.	.	.	.
O=C1NC(c2ccc3c(c2)OCO3)Oc2ccccc21 (configuration not stated)	10.8	0.2	42.2*	0.2	-5.0	i
CC=Cc1ccc2n(c1=O)C[C@H]1[C@H](CO)[C@@H](C(=O)OC)N(C(C)=O)[C@@H]21 (mixture of isomers)	-1.5	.	.	.	.	.
CCCNC(=O)N[C@H]1CC[C@@H](CC(=O)NC2CCCCC2)O[C@H]1CO	-12.3	.	.	.	.	.
CSc1cccc(NC(=O)CNC(=O)c2ccc3c(c2)OCO3)c1	-0.7	-0.4	7.7	-2.4	-11.6	.
CCN(CC)S(=O)(=O)c1cccc(NC(=O)C2SC(=Nc3ccc(C)cc3C)C(C(=O)NC(C)COC)=C2N)c1 (configuration not stated)	-1.6	-16.6	3.6	44.3*	-22.4	.
c1ccc2nc(N3CCCC3)c(N3CCCC3)nc2c1	.	-1.1	46.3*	-3.1	3.6	.
COC(=O)c1cc(-c2ccc3c(c2)OCO3)nc2ccccc12	1.3	-8.3	.	3.0	-1.9	.
C/C=C(\C)C(=O)Nc1cccc(C2=NOC3(C2)C[C@@H](C(N)=O)N(C(=O)c2cc([N+](=O)[O-])cc([N+](=O)[O-])c2C)C3)c1 (some centres not stated)	-6.7	3.7	-25.9	12.6	-9.7	.
O=C(C[C@H]1CC[C@@H]2[C@H](COC[C@H](O)CN2Cc2ccncc2)O1)NCc1ccccc1Cl	-2.7	.	.	.	.	.
COc1ccc(NC(=O)Nc2ccc3c(c2)C(=O)N([C@H](C)CO)C[C@@H](C)[C@@H](CN(C)C(=O)c2ccccc2)OCCCC[C@H](C)O3)cc1	1.8	.	.	.	.	.
C[C@H](NC(=O)C[C@H]1C[C@H]2c3cc(NS(C)(=O)=O)ccc3O[C@H]2[C@H](CO)O1)c1ccccc1	-12.5	.	.	.	.	.

Screening results deposited in PubChem BioAssay by several laboratories.
